Only some compounds are listed: those with a hit (about 13% of all), similar ones and a draw of the others.
Lmaj promast: inhibitors of Leishmania major promastigote growth; Leishmania major promastigotes, resazurin fluorescence viability; 9% of 200,000 active; inhibition, % at 10 µM; AID 1063; in the data active = inhibition above about 50%;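 note: promastigotes grown with compound for 44 hours at 28 °C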
RAM inhibit: inhibitors of the yeast RAM network; inhibition, % at 50 µM; S. cerevisiae dse1pr::URA3 reporter, 5-FOA growth OD615, 2 d; analog-sensitive cbk1-as2 kinase mutant strain; 1.8% of 190,000 active; AID 868;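 active = inhibition above a set limit, 3 SD over mean compound inhibition, cut at about 8.4% in these data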;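 note: 0% = DMSO-only wells with no growth and 100% = 10 µM 1-NA-PP1 full growth; inhibition rescues growth on 5-FOA so higher OD means more RAM inhibition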
CHOP inh: CHOP inhibition in unfolded protein response. inhibition, % at 10 µM. 3.8% of 220,000 active. CHO-K1 CHOP-promoter luciferase, tunicamycin-induced, 15-18 h;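 active = compounds that reduced the stress-induced luciferase reporter signal by more than about 70% of percent inhibition, limit read from the data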;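 note: 0% = tunicamycin plus vehicle and 100% = wells without tunicamycin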
WT yeast gro inh: growth inhibition of WT yeast, mitochondrial fusion screen; mitochondrial fusion phenotypic screen, WT strain; inhibition, % at 10 µM; 2.1% of 190,000 active; in the data active = inhibition above about 58%; tested in S. cerevisiae
The depositor's hits bear a star; x = no result shown.

SMILES	Lmaj promast	RAM inhibit	CHOP inh	WT yeast gro inh
COc1cc(C(=O)Nc2c(C)cc(C)cc2C)c(Br)c(OC)c1OC	4	-1	34	8
Cc1ccccc1-c1noc(-c2ccccc2C(=O)NCC2CCCO2)n1 (stereo unspecified)	x	x	8	x
CC(C)(C)c1cc(C(=O)O)n(Cc2ccc(Cl)cc2Cl)n1	x	x	8	x
O=C(c1cc(-c2ccc(O)cc2)on1)N1CCc2ccccc2C1	-7	-2	x	12
O=C(NC(=Nc1nc2ccccc2o1)NC(=O)c1ccccc1)c1ccccc1	6	3	61	-5
O=C1CC(N2CCN(c3ccc(O)cc3)CC2)C(=O)N1Cc1cccs1 (stereo unspecified)	16	2	35	-17
CCc1ccccc1NC(=O)Nc1cc(F)ccc1F	30	3	18	9
CC(=O)c1c(C)[nH]c(C(=O)N2CCN(c3ccc(F)cc3)CC2)c1C	-7	1	84*	-3
CSc1ccc(CN(C)Cc2nc3cc(C(F)(F)F)ccc3c(=O)[nH]2)cc1	7	1	71*	11
COC(=O)c1[nH]c2ccccc2c1NC(=O)c1c(F)cccc1F	x	x	-7	x
O=C(N1CCN(c2cccc(Cl)c2)CC1)C1(S(=O)(=O)c2ccc(Cl)cc2)CC1	99*	4	49	11
Cc1ccc(C)c(N=Cc2cc3c(cc2[N+](=O)[O-])OCO3)c1	-5	0	81*	-6
COC(=O)c1ccc(NC(=S)N2CCN(Cc3ccc(Cl)cc3)CC2)cc1	34	0	89*	27
COc1ccc(OC)c(NC(=O)c2cc3c(Cl)nc4ccccc4c3s2)c1	72*	9.9*	59	-36
CCOC(=O)c1cc(C#N)c(Oc2ccccc2OC)nc1-c1ccccc1	6	8	35	22
COc1cccc(NC(=O)COC(=O)c2c3c(nc4ccccc24)CCC(C)C3)c1 (stereo unspecified)	54*	0	65	-31
O=C(N/N=C/c1ccc(N2CCOCC2)cc1)C1COc2ccccc2O1 (stereo unspecified)	6	2	3	0
COC(=O)CC1=NN(c2ccccc2)C(=O)/C1=C\c1ccc(OC)cc1	22	9.5*	-12	-14
COc1ccc(-c2csc(NC3OC(=O)c4c3ccc(OC)c4OC)n2)cc1OC (stereo unspecified)	x	x	-121	x
Cc1ccc(CC(=O)Nc2ncc([N+](=O)[O-])s2)cc1	16	-2	1	16
Cc1ccc(Cn2c(/C=C/c3ccco3)nc3ccccc32)cc1	38	1	44	57
CCOC(=O)C1=C(C)Nc2ccccc2N=C1N	-2	1	-4	-4
CCCCc1ccc(NC(=S)NCCc2ccc(F)cc2)cc1	17	2	17	68*
Cn1c(=O)c2nnn(/N=C(\c3ccccc3)C3CC3)c2n(C)c1=O	76*	0	18	7
COc1ccc(Sc2ncnc3onc(C)c23)cc1	23	1	29	5
SMILES	Lmaj promast	RAM inhibit	CHOP inh	WT yeast gro inh
OCCC1CN(Cc2cnc(N3CCOCC3)s2)CCN1C1CCCC1 (stereo unspecified)	-1	0	-9	-1
CC1CCN(CC(O)COC2CCC(C(C)(C)C)CC2)CC1 (stereo unspecified)	92*	1	38	-15
CCOc1ccc2ncc(S(=O)(=O)c3ccccc3)c(N3CCC4(CC3)OCCO4)c2c1	86*	2	28	44
CC(=O)N/C(=C\c1ccc(Br)s1)C(=O)O	-4	1	-20	-1
COC(=O)c1sc(S(=O)(=O)Nc2ccc(C)c(C)c2)c(C(=O)OC)c1C	6	6	1	19
CN1CCc2c(C#N)c(N3CCCCC3)nc(NCc3ccccc3)c2C1	78*	2	84*	2
Cn1c(=NC(=O)COc2ccccc2)sc2cccc(F)c21	x	x	20	x
CC1(C)CC(N=Cc2c(O)n(Cc3ccc4c(c3)OCO4)c(=O)c3ccccc23)CC(C)(C)N1	101*	-1	-25	-18
COc1ccc(/C=N\NC(=O)COc2ccccc2Cl)cc1Cn1nc(C)cc1C	3	4	81*	-1
COc1cc(/C=N/NC(=O)CC23CC4CC(CC(C4)C2)C3)cc(Br)c1OCC(=O)N(C)C	93*	0	42	-13
CCCNc1nc(N2CCCC2)nc(N2CCCC2)n1	89*	4	6	31
CC(=O)Nc1ccc(Cc2nc3ccccc3[nH]2)cc1	-4	-2	24	1
CN(C)/C=C/C(=O)c1cnc(-c2ccccn2)s1	-5	1	-16	-6
CC(C)c1ccc2oc(-c3cc(N)ccc3O)nc2c1	-3	1	61	68*
C/C(CCc1ccc2c(c1)OCO2)=N\NC(=S)NC(C)C	18	1	-19	59*
CSc1c(SCc2ccccc2)cnn(-c2ccccc2)c1=O	10	7	35	8
CC(=O)c1ccc(OCC(O)CN2CC(C)OC(C)C2)cc1 (stereo unspecified)	37	0	9	-10
Cn1c(=O)c2c(nc(SCC(=O)N3c4ccccc4CCc4ccccc43)n2C)n(C)c1=O	52*	2	3	5
COc1cc2ccccc2cc1C(=O)NC(=S)Nc1cccc(C(=O)O)c1C	x	x	4	x
CC(=O)OCCNc1cc(Sc2nc3ccccc3[nH]2)c2nonc2c1[N+](=O)[O-]	5	4	107*	13
COC(=O)c1ccc2c(=O)n(CCO)c(=S)[nH]c2c1	2	2	-17	-9
CCOc1ccc(N2C(=O)CC(N3CCN(c4ccc(C(=O)c5ccncc5)cc4)CC3)C2=O)cc1 (stereo unspecified)	77*	x	x	x
CC(=O)N(CN1C(=O)c2ccccc2C1=O)c1ccc2c(c1)oc1ccccc12	-8	0	9	7
Clc1ccc(C2=NNC(=NCc3ccc4c(c3)OCO4)SC2)cc1	16	2	0	61*
O=C(Nc1cccc(S(=O)(=O)N2CCCCC2)c1)c1ccc([N+](=O)[O-])o1	100*	0	-151	9
O=C(CSc1c2c(nc3cc(Cl)ccc13)CCCC2)NCCCN1CCOCC1	32	1	-46	2
CCCCCCCN1C2=NCCCN2c2ccccc21	70*	1	15	32
CCC1Oc2ccc(C)cc2N(CC(=O)N(Cc2cccnc2)Cc2ccc(C)o2)C1=O (stereo unspecified)	100*	2	21	0
CCN1CCN(c2nc3sc4c(c3c3ncnn23)CC(C)CC4)CC1 (stereo unspecified)	6	4	-17	-15
Cc1cccc(C(=O)NC(=S)NNC(=O)c2cccs2)c1	-6	-1	52	48

Screening data: PubChem BioAssay, several laboratories
